PfHsp40 yeast: rescue of PfHsp40-mediated yeast toxicity; growth rescue, % at 12.5 µM; S. cerevisiae expressing PfHsp40, growth rescue, ATP luminescence; AID 504582; 340,000 compounds, 0.68% hits; in the data active = growth rescue above about 28%, passing the limit was not always enough; inconclusive = no clear call, values can overlap the other calls;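 also: yeast W303a lacking pdr1 and pdr3 grown in galactose medium; growth measured after three days at 30 °C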
Mtb BioA inh: blocks M. tuberculosis BioA enzyme activity. 360,000 compounds, 0.096% hits. purified M. tuberculosis BioA enzyme, plate reader. inhibition, % at 9.99 µM; in the data active = inhibition above about 40%; inconclusive = no clear call, values can overlap the other calls
Sa RN4220 lethal: kills Staphylococcus aureus RN4220; S. aureus RN4220 growth, OD600, 16 h; 330,000 compounds, 0.33% hits; inhibition, % (test concentration not listed); AID 1259311; in the data active = inhibition above about 85%
Mtb bLac sens: beta-lactam sensitization of Mtb H37Rv; inhibition, % at 25 µM; AID 434955; 330,000 compounds, 0.27% hits; M. tuberculosis H37Rv growth with meropenem, percent inhibition; call rule not given here;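 also: growth measured after seven days incubation then overnight dye step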
Sa ugtP lethal: growth inhibition of S. aureus ugtP deletion strain; S. aureus RN4220 ugtP deletion, OD600 growth, 16 h; growth inhibition, % (no concentration beside the values); 330,000 compounds, 0.54% hits; in the data active = growth inhibition above about 68%
Large screens that a line does not name were inactive. Rows were chosen to be rich in hits. Some 0.9% of all compounds tested hit in one or more screens of this group.

Nc1ncnc(N)c1N=Nc1ccccc1	none
CCCCCc1cc(O)c2c(C)cc(=O)oc2c1	PfHsp40 yeast 55.8
O=c1c(CO)cc(CO)cc(CO)c1O	PfHsp40 yeast 422 (no result: Mtb BioA inh)
Cc1ccc(CSc2ncnc3c2cnn3Cc2ccccc2)cc1	Sa ugtP lethal 90
COc1ccc(CCCC(=O)NCCc2ccccc2)c(C)c1	PfHsp40 yeast 40
CCN1C(c2ccccc2)C(C)C(=O)C(C)C1c1ccccc1 (stereo not given)	Sa ugtP lethal 91
Cc1cc(C)n(CC(=O)NC2C(=O)N3C(C(=O)O)=C(CSc4nnc(C)s4)CSC23)n1 (stereo not given)	Sa RN4220 lethal 100.3, Sa ugtP lethal 99.6 (no result: Mtb BioA inh)
COc1ccc(-c2cc(C3CCN(c4cc(Cl)nc(N)n4)CC3)[nH]n2)cc1	Sa ugtP lethal 94.9
CC(C(=O)Nc1ccc2ccccc2c1)C1C[C@@]1(C)C(NC(=O)c1cnccn1)c1ccccc1 (stereo not given in full)	none (no result: PfHsp40 yeast, Mtb BioA inh, Mtb bLac sens)
O=C(Nc1nnc(-c2ccc3c(c2)CCCC3)o1)c1c(F)cccc1F	none (no result: Mtb BioA inh)
COc1cccc(-c2nc(=S)c3c(n2Cc2ccco2)CCCC3)c1	Sa ugtP lethal 85
Cc1ccc(C(=O)ONc2ccc(N=NC(=O)c3ccccc3O)cc2)cc1	none
CC(C)CC(NC(=O)Nc1ccccc1F)C(=O)O (stereo not given)	none (no result: PfHsp40 yeast, Mtb BioA inh, Mtb bLac sens)
O=C(NN=Cc1cc([N+](=O)[O-])ccc1O)C1CCCCC1	Sa RN4220 lethal 94.7, Sa ugtP lethal 85.6 (no result: PfHsp40 yeast, Mtb BioA inh, Mtb bLac sens)
N#CC(C#N)=c1ccc2c(c1)N1C3=C(CCCC3)CC3CCCCC31N=2 (stereo not given)	Sa RN4220 lethal 91, Sa ugtP lethal 92
Cc1ccnc(NC(c2ccsc2)c2ccc3ccc(C)nc3c2O)c1 (stereo not given)	PfHsp40 yeast 250
On1ccccc1=S	PfHsp40 yeast 382 (no result: Sa RN4220 lethal, Sa ugtP lethal)
CC1=C(C(=O)O)N2C(=O)C(NC(=O)c3nn(C)c(C)c3Cl)C2SC1 (stereo not given)	none (no result: Mtb BioA inh)
N#C/C(C(N)=O)=c1/ccc2c(c1)N1C3=C(CCCC3)CC3CCCCC31N=2 (stereo not given)	none (no result: Sa RN4220 lethal, Sa ugtP lethal)
CC1CN(C(C)CO)C(=O)Cc2cc(NC(=O)Nc3ccc(C(F)(F)F)cc3)ccc2OC1CN(C)S(=O)(=O)c1ccc(Cl)cc1 (stereo not given)	none (no result: PfHsp40 yeast, Mtb BioA inh, Mtb bLac sens)
O=C1NCCCC1C(=O)N/N=C/c1cc([N+](=O)[O-])ccc1O (stereo not given)	none (no result: Sa RN4220 lethal, Sa ugtP lethal)
O=C(CSc1nnc(-c2ccccc2)c(-c2ccccc2)n1)Nc1ccc(Br)cn1	Sa ugtP lethal 88.1 (no result: Mtb BioA inh)
CN1CCN(c2c(F)cc3c(=O)c(C(=O)O)cn4c3c2SCC4)CC1	Sa RN4220 lethal 99, Sa ugtP lethal 99
CCN(CC)c1ccc(N2C(=O)CSC2=S)cc1	Sa ugtP lethal 33
Cc1ccnc(NC(c2ccccc2)c2ccc3cccnc3c2O)c1 (stereo not given)	PfHsp40 yeast 154 (no result: Mtb bLac sens)
Cc1ccc(CSc2ncnc3c2cnn3Cc2ccccc2)cc1C	Sa ugtP lethal 93
O=C(CC(=O)c1ccccc1)CS(=O)(=O)c1ccccc1	PfHsp40 yeast 60 (no result: Mtb bLac sens)
COc1ccc(OC)c(-c2cc(C3CCN(c4cc(Cl)nc(N)n4)CC3)[nH]n2)c1	none
Cn1c(=O)c(-c2cc(=O)[nH][nH]2)c(O)c2ccccc21	PfHsp40 yeast 47.1 (no result: Mtb BioA inh)
CCn1c(CNc2ccc(Cl)cc2)nnc1SCc1ccc(C)cc1	PfHsp40 yeast inconclusive
COc1ccc(OC)c(/C=N/n2c(-c3n[nH]c4c3CCC4)n[nH]c2=S)c1	none (no result: Sa RN4220 lethal, Sa ugtP lethal)
CC1CCC2C(=O)NC(Cc3ccccc3)C(=O)N2C1c1ccccc1 (stereo not given)	none (no result: PfHsp40 yeast, Mtb BioA inh, Mtb bLac sens)
O=S(=O)(c1ccccc1)c1cnn(-c2ccccc2)c1-c1ccc(F)cc1	PfHsp40 yeast 49.0
COc1ccc(C2=NN(c3ccc(C(=O)O)cc3)C(c3ccc(OC)c(OC)c3)C2)cc1 (stereo not given)	PfHsp40 yeast 112.3 (no result: Mtb BioA inh)
CCn1c(=O)c(-c2ccccc2)c(O)c2ccccc21	none
COc1cc(CCCN2CCNCC2c2ccccc2)cc(OC)c1OC (stereo not given)	none (no result: PfHsp40 yeast, Mtb BioA inh, Mtb bLac sens)
O=C(NCc1cccnc1)c1ccc(N2CCOCC2)c([N+](=O)[O-])c1	none (no result: Mtb BioA inh)
COc1ccccc1NC(c1cccnc1)c1ccc2cccnc2c1O (stereo not given)	none
